The structures appear in SMILES notation. Active and inactive are the calls of the source. Unless noted, no rule for the calls is given here.

Test system in one assay: not listed separately
The assay can be described thus: liver-stage malaria parasite growth inhibition, primary screen, cell-based, HepG2, luciferase luminescence, HepG2 viability (AID 624349; in the data active = parasite load remaining mostly below about 12%, no sharp cut-off; inactive = mostly above about 10%;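 also: 100% = mean of DMSO negative control wells on the same plate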). Conditions: P. berghei liver stage in HepG2, luciferase luminescence, concentration not given here; parasite load remaining: stronger effect = lower value; viability: measured here: HepG2 viability without parasites.
Regarding `CN1C[C@@H](NS(=O)(=O)N(C)C)C[C@@H]2c3cccc4c3c(cn4C)C[C@H]21`, the parasite load remaining was 32.6% (inactive) and the viability (in general, a read-out of living cells in per cent, often relative to untreated cells) was determined as 102%.
The matching figures for `O=C1NCN(c2ccccc2)C12CCN(CC1COc3ccccc3O1)CC2` (centres undefined): 34.8% (inactive) and 103%.
The matching figures for `COc1ccc(C(=O)c2c(C)n(CCN3CCOCC3)c3ccccc23)cc1`: 50.5% (inactive) and 159%.

In a further assay the test system is Hepatitis C virus NS3 helicase. The assay can be described thus: HCV NS3 helicase inhibitors, primary screen, biochemical, fluorescence polarization, LOPAC1280 library (AID 687035; in the data active = inhibition above about 37%). As to conditions: Purified HCV NS3 helicase, Cy5-dT15 ssDNA binding fluorescence polarization; stronger effect = higher value; concentration not given here. (In fluorescence polarisation assays a small probe gives low polarisation when free and higher when bound to something large.)
As for `Cc1cccc(C)c1NC(=O)CN1CCCC1=O`, the inhibition (commonly the drop in the measured response relative to a control, in per cent) was -5% (inactive).
Regarding `CC(=O)[C@H]1CC[C@H]2[C@@H]3CC[C@H]4C[C@H](O)CC[C@]4(C)[C@H]3C(=O)C[C@]12C`, the inhibition is -1% (inactive).
As for `CCCN1CCC[C@@H]2Cc3nc(N)ncc3C[C@H]21`, the inhibition is -1% (inactive).
As for `Cn1c(CCCC(=O)O)nc2cc(N(CCCl)CCCl)ccc21`, the inhibition is -4% (inactive).
In the case of `Cc1ncsc1CCCl`, the inhibition is -2% (inactive).
Consider `CCCCc1ccc(C(=O)O)nc1`, for which the inhibition is -3% (inactive).
Regarding `Cc1ccc(S(=O)(=O)N[C@@H](CCCCN)C(=O)CCl)cc1`, the inhibition was -3% (inactive).
In the case of `c1ccc(C2CC2)c(OCC2=NCCN2)c1`, the inhibition was -4% (inactive).
Regarding `Fc1ccc(C(OCCN2CCN(CCCc3ccccc3)CC2)c2ccc(F)cc2)cc1`, the inhibition is -2% (inactive).
`CC[N+](CC)(CC)CC`: the inhibition was 14% (inactive).
Consider `CCCCC/C=C\C/C=C\C/C=C\C/C=C\CCCC(=O)NCC(=O)O`, for which the inhibition is -1% (inactive).
Consider `NCC1(CC(=O)O)CCCCC1`, for which the inhibition is -6% (inactive).
Regarding `O=C1NCN(c2ccccc2)C12CCN(CC1COc3ccccc3O1)CC2` (centres undefined), the inhibition is -6% (inactive).
Take `N#CC(C#N)=Cc1ccc(O)c(O)c1`: the inhibition was 0% (inactive).

Test system in a further assay: not listed separately
In words: Cy5 fluorescence quenching or enhancement artefacts, artefact control for HCV NS3 helicase inhibitor project, biochemical, LOPAC1280 (AID 687037). Conditions: Cy5-DNA-NS3h complex fluorescence interference counterscreen. (In general: A counterscreen serves to expose hits that act by an unwanted route or on another target.)
Consider `Cc1cccc(C)c1NC(=O)CN1CCCC1=O`, for which the fluorescence ratio (interference) is 1 (inactive).
The same measure, in the same setting: for `CC(=O)[C@H]1CC[C@H]2[C@@H]3CC[C@H]4C[C@H](O)CC[C@]4(C)[C@H]3C(=O)C[C@]12C` the value was 1 (inactive); for `CCCN1CCC[C@@H]2Cc3nc(N)ncc3C[C@H]21`, 1 (inactive).
With `Cn1c(CCCC(=O)O)nc2cc(N(CCCl)CCCl)ccc21`, the fluorescence ratio (interference) was 1 (inactive).
Still for that read-out and setting: for `Cc1ncsc1CCCl` the value was 1 (inactive).
Regarding `CCCCc1ccc(C(=O)O)nc1`, the fluorescence ratio (interference) is 1.1 (inactive).
Regarding `Cc1ccc(S(=O)(=O)N[C@@H](CCCCN)C(=O)CCl)cc1`, the fluorescence ratio (interference) is 1 (inactive).
The same measure, in the same setting: as for `c1ccc(C2CC2)c(OCC2=NCCN2)c1`, the figure is 1 (inactive); as for `Fc1ccc(C(OCCN2CCN(CCCc3ccccc3)CC2)c2ccc(F)cc2)cc1`, 1 (inactive); as for `CC[N+](CC)(CC)CC`, 1 (inactive).
Take `CCCCC/C=C\C/C=C\C/C=C\C/C=C\CCCC(=O)NCC(=O)O`: the fluorescence ratio (interference) was 1 (inactive).
For `NCC1(CC(=O)O)CCCCC1`, the fluorescence ratio (interference) was 1 (inactive).
As to `O=C1NCN(c2ccccc2)C12CCN(CC1COc3ccccc3O1)CC2` (centres undefined), the fluorescence ratio (interference) is 0.9 (inactive).
For the compound `N#CC(C#N)=Cc1ccc(O)c(O)c1`, the fluorescence ratio (interference) was 1 (inactive).

For the origin of these results see PubChem BioAssay.
